# According to article PMC7862700, “An all-to-all approach to the identification of sequence-specific readers for epigenetic DNA modifications on cytosine”:
# Assays:
# Experiment in all cases: DAPPL (digital affinity profiling via proximity ligation, sequencing); 10 mM Tris-HCl pH 7.5, 50 mM NaCl, 1 mM DTT, 4% glycerol, room temperature, 30 min; GST-TFs on glutathione beads, 16-mer random dsDNA library, 0.1% formaldehyde crosslink after washing; high values mean tight binding
# FLI1 = target: T1, FLI1 (Homo sapiens, UniProt Q01543 1-452); conditions: protein: recombinant; tags: N-terminal GST; dsDNA, one strand shown
# T1 sequence: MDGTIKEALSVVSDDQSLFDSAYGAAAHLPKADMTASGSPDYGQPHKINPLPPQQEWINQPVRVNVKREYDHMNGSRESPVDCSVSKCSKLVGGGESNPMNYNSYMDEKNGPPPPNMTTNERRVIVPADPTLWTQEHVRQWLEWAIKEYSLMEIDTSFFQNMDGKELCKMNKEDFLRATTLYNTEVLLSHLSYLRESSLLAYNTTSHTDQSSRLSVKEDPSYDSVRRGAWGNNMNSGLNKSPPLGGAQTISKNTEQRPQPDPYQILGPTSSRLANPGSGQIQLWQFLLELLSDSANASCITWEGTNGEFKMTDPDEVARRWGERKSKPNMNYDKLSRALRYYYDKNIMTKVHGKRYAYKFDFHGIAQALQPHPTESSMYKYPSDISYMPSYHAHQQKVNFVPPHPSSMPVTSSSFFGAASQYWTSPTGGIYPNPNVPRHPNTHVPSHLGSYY
# Summary of the method: (§1)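 Each value of binding signal is a hexamer's read frequency for a factor divided by the same hexamer's frequency in the tag-only sample. Barcoded, bead-captured GST fusions of human transcription factors made in yeast were pooled with that sample and incubated with 200 nmole of a random double-stranded 16-mer DNA library in Tris/NaCl/DTT/glycerol buffer at room temperature for 30 min. Washing, 0.1% formaldehyde crosslinking, proximity ligation, PCR and Illumina NextSeq500 sequencing followed.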
# ELK1 = target: T2, ELK1 (Homo sapiens, UniProt P19419 1-428); conditions: protein: recombinant; tags: N-terminal GST; dsDNA, one strand shown
# T2 sequence: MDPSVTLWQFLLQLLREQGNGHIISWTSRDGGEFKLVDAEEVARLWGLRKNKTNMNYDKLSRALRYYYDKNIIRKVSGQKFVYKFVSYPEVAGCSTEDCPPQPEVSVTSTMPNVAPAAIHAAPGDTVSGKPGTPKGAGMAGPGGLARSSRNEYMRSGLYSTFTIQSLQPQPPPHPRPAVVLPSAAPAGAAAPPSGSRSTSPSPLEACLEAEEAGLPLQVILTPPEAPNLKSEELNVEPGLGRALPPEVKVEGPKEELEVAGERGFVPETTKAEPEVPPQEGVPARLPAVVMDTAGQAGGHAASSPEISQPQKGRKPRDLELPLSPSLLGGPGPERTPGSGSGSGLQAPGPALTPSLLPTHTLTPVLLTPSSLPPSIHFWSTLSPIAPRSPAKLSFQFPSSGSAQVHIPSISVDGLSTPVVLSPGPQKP
# Summary of the method: as §1
# GABPA = target: T3, GABPA (Homo sapiens, UniProt Q06546 1-454); conditions: protein: recombinant; tags: N-terminal GST; dsDNA, one strand shown
# T3 sequence: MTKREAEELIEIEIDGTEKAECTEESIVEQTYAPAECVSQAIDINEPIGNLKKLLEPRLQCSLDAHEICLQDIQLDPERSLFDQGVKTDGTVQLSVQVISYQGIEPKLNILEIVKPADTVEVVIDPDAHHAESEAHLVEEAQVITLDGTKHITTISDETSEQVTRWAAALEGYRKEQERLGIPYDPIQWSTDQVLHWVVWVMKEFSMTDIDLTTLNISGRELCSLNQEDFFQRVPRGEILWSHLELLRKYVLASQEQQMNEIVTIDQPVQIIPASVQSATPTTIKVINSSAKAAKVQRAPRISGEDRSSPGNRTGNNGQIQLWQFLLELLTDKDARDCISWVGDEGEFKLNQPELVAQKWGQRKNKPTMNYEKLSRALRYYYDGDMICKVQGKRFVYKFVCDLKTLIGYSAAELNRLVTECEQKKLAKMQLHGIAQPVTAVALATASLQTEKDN
# Summary of the method: as §1
# ERG = target: T4, ERG (Homo sapiens, UniProt P11308 1-479); conditions: protein: recombinant; tags: N-terminal GST; dsDNA, one strand shown
# T4 sequence: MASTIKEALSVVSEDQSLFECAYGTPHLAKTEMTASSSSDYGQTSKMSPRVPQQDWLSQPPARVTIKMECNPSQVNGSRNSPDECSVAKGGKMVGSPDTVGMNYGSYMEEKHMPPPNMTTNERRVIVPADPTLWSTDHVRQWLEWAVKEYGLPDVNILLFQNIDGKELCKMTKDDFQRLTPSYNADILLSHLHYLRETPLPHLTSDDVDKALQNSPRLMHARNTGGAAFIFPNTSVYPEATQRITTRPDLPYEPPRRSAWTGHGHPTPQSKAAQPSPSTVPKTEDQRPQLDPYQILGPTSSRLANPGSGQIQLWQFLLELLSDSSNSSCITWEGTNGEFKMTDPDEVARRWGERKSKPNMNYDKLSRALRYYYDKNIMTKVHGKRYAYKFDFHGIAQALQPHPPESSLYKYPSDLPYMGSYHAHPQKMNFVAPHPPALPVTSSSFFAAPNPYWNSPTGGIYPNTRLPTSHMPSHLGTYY
# Summary of the method: as §1
# ELF1 = ELF1 (Homo sapiens, UniProt P32519 1-619); conditions: protein: recombinant; tags: N-terminal GST; dsDNA, one strand shown
# ELF1, sequence (P32519 whole entry): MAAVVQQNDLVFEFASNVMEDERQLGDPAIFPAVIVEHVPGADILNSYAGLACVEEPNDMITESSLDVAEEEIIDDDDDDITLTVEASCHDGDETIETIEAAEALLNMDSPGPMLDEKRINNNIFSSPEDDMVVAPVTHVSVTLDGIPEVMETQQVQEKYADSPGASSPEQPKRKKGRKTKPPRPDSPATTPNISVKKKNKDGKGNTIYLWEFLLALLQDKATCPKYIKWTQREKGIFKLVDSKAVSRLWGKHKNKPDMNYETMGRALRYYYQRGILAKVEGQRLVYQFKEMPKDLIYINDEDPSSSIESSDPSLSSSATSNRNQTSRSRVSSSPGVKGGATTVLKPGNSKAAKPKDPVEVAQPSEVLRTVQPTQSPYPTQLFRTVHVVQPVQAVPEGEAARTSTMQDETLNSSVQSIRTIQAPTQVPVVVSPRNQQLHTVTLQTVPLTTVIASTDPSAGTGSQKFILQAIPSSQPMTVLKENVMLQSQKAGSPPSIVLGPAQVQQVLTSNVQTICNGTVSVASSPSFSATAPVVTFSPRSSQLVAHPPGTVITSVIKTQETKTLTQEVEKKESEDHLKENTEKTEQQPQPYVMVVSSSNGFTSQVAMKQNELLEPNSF
# Summary of the method: as §1
# EHF = target: T5, EHF (Homo sapiens, UniProt Q9NZC4 1-300); conditions: protein: recombinant; tags: N-terminal GST; dsDNA, one strand shown
# T5 sequence: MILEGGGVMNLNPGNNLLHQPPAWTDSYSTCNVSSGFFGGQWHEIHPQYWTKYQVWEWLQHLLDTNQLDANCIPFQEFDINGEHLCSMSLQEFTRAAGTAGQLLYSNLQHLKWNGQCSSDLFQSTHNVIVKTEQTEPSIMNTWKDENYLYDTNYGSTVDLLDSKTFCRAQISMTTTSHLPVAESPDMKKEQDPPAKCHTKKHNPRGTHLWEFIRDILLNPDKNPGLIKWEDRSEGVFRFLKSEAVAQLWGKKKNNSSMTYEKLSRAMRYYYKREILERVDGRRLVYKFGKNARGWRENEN
# Summary of the method: as §1
# SPI1 = SPI1 (Homo sapiens, UniProt P17947 1-270); conditions: protein: recombinant; tags: N-terminal GST; dsDNA, one strand shown
# Summary of the method: as §1
# SPIB = SPIB (Homo sapiens, UniProt Q01892 1-262); conditions: protein: recombinant; tags: N-terminal GST; dsDNA, one strand shown
# SPIB, sequence (Q01892 whole entry): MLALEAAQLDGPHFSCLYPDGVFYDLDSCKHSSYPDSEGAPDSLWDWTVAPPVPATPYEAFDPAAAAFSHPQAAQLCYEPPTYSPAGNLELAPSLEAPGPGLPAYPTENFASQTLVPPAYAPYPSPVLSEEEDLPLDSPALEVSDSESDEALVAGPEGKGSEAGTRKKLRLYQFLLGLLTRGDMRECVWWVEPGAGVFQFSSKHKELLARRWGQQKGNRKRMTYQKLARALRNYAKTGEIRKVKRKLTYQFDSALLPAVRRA
# Summary of the method: as §1
# ELK3 = target: T6, ELK3 (Homo sapiens, UniProt P41970 1-407); conditions: protein: recombinant; tags: N-terminal GST; dsDNA, one strand shown
# T6 sequence: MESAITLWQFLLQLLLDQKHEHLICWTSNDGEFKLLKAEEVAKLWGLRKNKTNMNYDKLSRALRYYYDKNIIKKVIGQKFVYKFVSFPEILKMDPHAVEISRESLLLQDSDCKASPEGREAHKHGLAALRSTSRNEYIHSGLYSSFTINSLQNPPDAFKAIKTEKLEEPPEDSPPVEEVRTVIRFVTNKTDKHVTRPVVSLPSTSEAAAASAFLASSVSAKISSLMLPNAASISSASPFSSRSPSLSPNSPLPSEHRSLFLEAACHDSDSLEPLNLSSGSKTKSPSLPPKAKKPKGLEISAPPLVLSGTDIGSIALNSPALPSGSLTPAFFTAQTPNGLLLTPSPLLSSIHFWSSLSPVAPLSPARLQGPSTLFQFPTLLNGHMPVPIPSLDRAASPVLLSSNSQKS
# Summary of the method: as §1
# FEV = target: T7, FEV (Homo sapiens, UniProt Q99581 1-238); conditions: protein: recombinant; tags: N-terminal GST; dsDNA, one strand shown
# T7 sequence: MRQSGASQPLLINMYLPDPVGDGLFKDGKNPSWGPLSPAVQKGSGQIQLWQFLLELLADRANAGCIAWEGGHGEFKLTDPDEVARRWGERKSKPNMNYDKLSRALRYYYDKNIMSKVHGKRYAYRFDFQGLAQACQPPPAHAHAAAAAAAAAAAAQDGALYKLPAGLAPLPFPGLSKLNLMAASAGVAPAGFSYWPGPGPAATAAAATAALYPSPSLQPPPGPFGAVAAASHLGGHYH
# Summary of the method: as §1
# ETV5 = ETV5 (Homo sapiens, UniProt P41161 1-510); conditions: protein: recombinant; tags: N-terminal GST; dsDNA, one strand shown
# ETV5, sequence (P41161 whole entry): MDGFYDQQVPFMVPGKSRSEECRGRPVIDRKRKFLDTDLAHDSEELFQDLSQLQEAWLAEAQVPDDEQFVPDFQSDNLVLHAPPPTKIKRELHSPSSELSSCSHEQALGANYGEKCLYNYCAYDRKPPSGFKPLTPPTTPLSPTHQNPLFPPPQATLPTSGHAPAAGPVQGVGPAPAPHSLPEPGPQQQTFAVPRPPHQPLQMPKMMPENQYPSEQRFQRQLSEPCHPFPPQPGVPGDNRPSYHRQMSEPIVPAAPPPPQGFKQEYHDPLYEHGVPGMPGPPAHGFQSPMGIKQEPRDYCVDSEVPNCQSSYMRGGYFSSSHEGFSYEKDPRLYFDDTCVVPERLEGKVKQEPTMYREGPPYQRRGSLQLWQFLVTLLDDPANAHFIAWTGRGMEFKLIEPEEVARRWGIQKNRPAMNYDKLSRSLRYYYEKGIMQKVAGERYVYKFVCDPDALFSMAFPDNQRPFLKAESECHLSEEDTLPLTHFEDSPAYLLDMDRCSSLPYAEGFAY
# Summary of the method: as §1
# HSF1 = HSF1 (Homo sapiens, UniProt Q00613 1-529); conditions: protein: recombinant; tags: N-terminal GST; chain copies: 3; dsDNA, one strand shown
# HSF1, sequence (Q00613 whole entry): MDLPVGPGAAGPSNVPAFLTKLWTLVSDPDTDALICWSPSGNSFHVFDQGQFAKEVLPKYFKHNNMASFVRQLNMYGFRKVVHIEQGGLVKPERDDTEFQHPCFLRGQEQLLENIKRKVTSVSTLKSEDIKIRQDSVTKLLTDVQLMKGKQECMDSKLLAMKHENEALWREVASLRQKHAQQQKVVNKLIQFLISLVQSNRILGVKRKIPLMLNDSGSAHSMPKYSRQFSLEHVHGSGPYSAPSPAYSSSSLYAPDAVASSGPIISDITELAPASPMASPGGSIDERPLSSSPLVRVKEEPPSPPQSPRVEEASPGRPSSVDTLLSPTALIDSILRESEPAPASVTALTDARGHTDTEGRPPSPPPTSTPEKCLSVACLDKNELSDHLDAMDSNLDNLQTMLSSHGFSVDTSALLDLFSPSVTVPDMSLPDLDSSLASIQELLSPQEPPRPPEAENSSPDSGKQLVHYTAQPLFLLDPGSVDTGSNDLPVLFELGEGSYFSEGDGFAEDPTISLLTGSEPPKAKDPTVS
# Summary of the method: as §1
# SPIC = target: T8, SPIC (Homo sapiens, UniProt Q8N5J4 1-248); conditions: protein: recombinant; tags: N-terminal GST; dsDNA, one strand shown
# T8 sequence: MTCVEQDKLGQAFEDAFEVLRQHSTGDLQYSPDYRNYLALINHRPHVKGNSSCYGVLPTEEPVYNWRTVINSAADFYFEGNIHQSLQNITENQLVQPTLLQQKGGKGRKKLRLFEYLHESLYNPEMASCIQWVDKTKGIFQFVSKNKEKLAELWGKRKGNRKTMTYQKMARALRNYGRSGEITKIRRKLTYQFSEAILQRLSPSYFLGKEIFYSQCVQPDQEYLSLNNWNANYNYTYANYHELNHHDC
# Summary of the method: as §1
# ELF4 = ELF4 (Homo sapiens, UniProt Q99607 1-663); conditions: protein: recombinant; tags: N-terminal GST; dsDNA, one strand shown
# ELF4, sequence (Q99607 whole entry): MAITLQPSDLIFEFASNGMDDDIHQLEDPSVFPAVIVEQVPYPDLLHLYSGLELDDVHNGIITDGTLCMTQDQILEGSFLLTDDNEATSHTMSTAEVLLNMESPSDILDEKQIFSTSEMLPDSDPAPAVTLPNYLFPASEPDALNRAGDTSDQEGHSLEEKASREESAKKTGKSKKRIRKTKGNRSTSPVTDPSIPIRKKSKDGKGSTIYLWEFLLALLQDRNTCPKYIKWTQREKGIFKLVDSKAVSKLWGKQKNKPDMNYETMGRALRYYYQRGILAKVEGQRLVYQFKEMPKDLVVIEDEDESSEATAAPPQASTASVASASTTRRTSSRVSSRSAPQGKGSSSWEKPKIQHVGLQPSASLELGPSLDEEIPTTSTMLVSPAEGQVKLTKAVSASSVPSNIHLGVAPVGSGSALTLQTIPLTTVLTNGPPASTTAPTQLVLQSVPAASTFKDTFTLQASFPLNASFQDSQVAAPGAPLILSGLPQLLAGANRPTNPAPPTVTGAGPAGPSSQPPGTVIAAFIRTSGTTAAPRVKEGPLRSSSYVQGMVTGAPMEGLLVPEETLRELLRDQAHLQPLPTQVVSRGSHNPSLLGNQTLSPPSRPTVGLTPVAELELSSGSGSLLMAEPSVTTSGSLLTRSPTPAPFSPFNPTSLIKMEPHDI
# Summary of the method: as §1
# ELK4 = target: T9, ELK4 (Homo sapiens, UniProt P28324-2 1-405); conditions: protein: recombinant; tags: N-terminal GST; dsDNA, one strand shown
# T9 sequence: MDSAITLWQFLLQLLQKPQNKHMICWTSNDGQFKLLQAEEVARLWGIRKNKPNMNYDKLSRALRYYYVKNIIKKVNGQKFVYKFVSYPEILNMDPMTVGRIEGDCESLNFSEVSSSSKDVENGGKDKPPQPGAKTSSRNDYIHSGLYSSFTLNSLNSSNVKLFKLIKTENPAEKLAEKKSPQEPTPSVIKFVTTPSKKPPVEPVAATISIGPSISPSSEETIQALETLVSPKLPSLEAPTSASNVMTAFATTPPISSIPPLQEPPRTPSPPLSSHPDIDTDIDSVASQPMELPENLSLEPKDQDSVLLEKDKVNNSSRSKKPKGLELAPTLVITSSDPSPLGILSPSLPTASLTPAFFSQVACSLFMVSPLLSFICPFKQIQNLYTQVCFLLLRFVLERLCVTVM
# Summary of the method: as §1
# ETV2 = target: T10, ETV2 (Homo sapiens, UniProt O00321 1-342); conditions: protein: recombinant; tags: N-terminal GST; dsDNA, one strand shown
# T10 sequence: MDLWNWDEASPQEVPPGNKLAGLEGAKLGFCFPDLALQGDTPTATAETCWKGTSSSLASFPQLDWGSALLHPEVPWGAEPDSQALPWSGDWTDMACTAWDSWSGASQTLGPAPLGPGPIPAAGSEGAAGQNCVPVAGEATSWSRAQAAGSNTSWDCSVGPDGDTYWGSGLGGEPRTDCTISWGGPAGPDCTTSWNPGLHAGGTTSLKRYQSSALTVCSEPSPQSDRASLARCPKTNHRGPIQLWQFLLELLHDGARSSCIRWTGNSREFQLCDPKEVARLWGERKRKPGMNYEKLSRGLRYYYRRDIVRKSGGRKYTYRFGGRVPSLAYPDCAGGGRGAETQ
# Summary of the method: as §1
# ELF3 = target: T11, ELF3 (Homo sapiens, UniProt P78545 1-371); conditions: protein: recombinant; tags: N-terminal GST; dsDNA, one strand shown
# T11 sequence: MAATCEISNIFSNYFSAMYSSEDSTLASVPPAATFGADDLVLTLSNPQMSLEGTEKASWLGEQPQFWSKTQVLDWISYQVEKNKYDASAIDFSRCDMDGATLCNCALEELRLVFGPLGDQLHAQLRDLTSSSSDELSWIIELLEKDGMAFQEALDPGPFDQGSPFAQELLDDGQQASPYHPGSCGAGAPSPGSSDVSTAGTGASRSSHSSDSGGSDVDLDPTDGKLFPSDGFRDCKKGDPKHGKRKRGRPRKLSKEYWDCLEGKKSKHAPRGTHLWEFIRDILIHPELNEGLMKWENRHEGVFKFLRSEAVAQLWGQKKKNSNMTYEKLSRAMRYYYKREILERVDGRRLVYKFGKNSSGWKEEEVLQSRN
# Summary of the method: as §1
# CRX = CRX (Homo sapiens, UniProt O43186 1-299); conditions: protein: recombinant; tags: N-terminal GST; dsDNA, one strand shown
# CRX, sequence (O43186 whole entry): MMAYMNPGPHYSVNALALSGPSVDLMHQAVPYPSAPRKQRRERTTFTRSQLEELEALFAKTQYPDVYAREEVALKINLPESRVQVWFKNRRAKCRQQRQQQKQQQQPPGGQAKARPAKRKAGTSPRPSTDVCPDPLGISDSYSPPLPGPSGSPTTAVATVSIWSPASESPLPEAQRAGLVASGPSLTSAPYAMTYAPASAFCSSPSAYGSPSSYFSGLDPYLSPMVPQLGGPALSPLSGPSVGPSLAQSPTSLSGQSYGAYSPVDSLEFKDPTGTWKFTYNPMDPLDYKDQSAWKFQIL
# Summary of the method: as §1
# ETV1 = ETV1 (Homo sapiens, UniProt P50549 1-477); conditions: protein: recombinant; tags: N-terminal GST; dsDNA, one strand shown
# ETV1, sequence (P50549 whole entry): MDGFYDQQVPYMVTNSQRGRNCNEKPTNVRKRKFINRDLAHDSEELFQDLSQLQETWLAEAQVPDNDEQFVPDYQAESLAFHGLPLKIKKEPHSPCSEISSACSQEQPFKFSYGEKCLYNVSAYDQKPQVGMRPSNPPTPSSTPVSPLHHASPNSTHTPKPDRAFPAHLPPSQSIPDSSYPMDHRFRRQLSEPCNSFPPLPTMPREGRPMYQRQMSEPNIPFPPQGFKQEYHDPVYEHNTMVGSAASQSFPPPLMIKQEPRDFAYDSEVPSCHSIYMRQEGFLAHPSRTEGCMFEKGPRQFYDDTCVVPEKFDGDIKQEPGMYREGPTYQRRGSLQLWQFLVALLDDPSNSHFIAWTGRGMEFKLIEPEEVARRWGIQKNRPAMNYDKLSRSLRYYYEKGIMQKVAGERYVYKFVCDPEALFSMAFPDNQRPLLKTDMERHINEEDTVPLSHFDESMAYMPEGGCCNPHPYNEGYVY
# Summary of the method: as §1
sequence,measurement,setting,value
CACGTA,binding signal,FLI1,"1.1 fold enrichment (6-mer frequency, TF over GST control)"
same,binding signal,ELK1,"1.18 fold enrichment (6-mer frequency, TF over GST control)"
same,binding signal,GABPA,"1.23 fold enrichment (6-mer frequency, TF over GST control)"
same,binding signal,ERG,"1.1 fold enrichment (6-mer frequency, TF over GST control)"
same,binding signal,ELF1,"1.13 fold enrichment (6-mer frequency, TF over GST control)"
same,binding signal,EHF,"1.11 fold enrichment (6-mer frequency, TF over GST control)"
same,binding signal,SPI1,"1.12 fold enrichment (6-mer frequency, TF over GST control)"
same,binding signal,SPIB,"1.17 fold enrichment (6-mer frequency, TF over GST control)"
same,binding signal,ELK3,"1.12 fold enrichment (6-mer frequency, TF over GST control)"
same,binding signal,FEV,"1.1 fold enrichment (6-mer frequency, TF over GST control)"
same,binding signal,ETV5,"1.13 fold enrichment (6-mer frequency, TF over GST control)"
same,binding signal,HSF1,"1.05 fold enrichment (6-mer frequency, TF over GST control)"
same,binding signal,SPIC,"1.22 fold enrichment (6-mer frequency, TF over GST control)"
same,binding signal,ELF4,"1.2 fold enrichment (6-mer frequency, TF over GST control)"
same,binding signal,ELK4,"1.23 fold enrichment (6-mer frequency, TF over GST control)"
same,binding signal,ETV2,"1.09 fold enrichment (6-mer frequency, TF over GST control)"
same,binding signal,ELF3,"1.18 fold enrichment (6-mer frequency, TF over GST control)"
same,binding signal,CRX,"1.06 fold enrichment (6-mer frequency, TF over GST control)"
same,binding signal,ETV1,"1.14 fold enrichment (6-mer frequency, TF over GST control)"
